Bioassay records (PubChem)
HCMV inh: blocks human cytomegalovirus replication | HFF cells, HCMV-luciferase reporter, 72 h; hits give low values | 410,000 tested, 4.5% active | AID 1259415 | activity change, negative = inhibition, % at 57.5 µM; in the data active = activity change below about -60%; inconclusive = no clear call, values can overlap the other calls; inactive = above about -39%; also: % is scaled to controls: 0 for no effect and ±100 for the full control effect
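Luciferase read-out from HCMV-luciferase-infected HFFs (MOI 1 PFU/cell) 72 h post infection at 37C; compounds added after 16 h cell attachment; activity normalized between buffer-only basal and Salinomycin (10uM) inhibitor controls.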
Marburg entry inh: Marburg virus entry inhibition; Marburg virus pseudotyped entry inhibition, cell reporter; Potency, µM (series often up to 37.8 µM), for the others: at the highest dose activity change, negative = inhibition, actives largely listed as inhibitors; 300,000 tested, 1.8% active; calls by dose curve; tested in HEK293 cells; also: potency is read from the fitted curve at half-maximal effect; % is scaled to controls: 0 for no effect and ±100 for the full control effect
FMDV inh: foot and mouth disease virus antiviral activity; FMDV antiviral cell-based qHTS; Potency, µM (titrated, usually from 57.9 µM), inactives show top-dose activity change, negative = inhibition, actives largely listed as inhibitors; 410,000 tested, 1.2% active; AID 1159524; calls by dose curve; tested in HEK293T cells; also: read-out not given here; potency is read from the fitted curve at half-maximal effect; % is scaled to controls: 0 for no effect and ±100 for the full control effect; nearly all actives have a fitted effect of over 45% in size
LASV entry inh: blocks Lassa virus binding to or entry into cells. Lassa virus pseudotype entry inhibition, cell reporter. Potency, µM (top dose mostly 37.9 µM), for inactives: at the highest dose activity change, negative = inhibition, actives largely listed as inhibitors. 300,000 tested, 1.2% active. AID 540256; calls by dose curve; tested in HEK293 cells; also: potency is read from the fitted curve at half-maximal effect; % is scaled to controls: 0 for no effect and ±100 for the full control effect; nearly all actives have a fitted effect of over 50% in size
HCV inhibitor: HCV inhibition; AID 651820; 340,000 tested, 3.4% active; Potency, µM (top dose mostly 41.8 µM), for the others: top-dose activity change, negative = inhibition, most hits filed as inhibitors; Huh7.5.1 HCVcc-Cre infection, luciferase reporter, 44 h; active = well fitted inhibition curve with a large enough effect; inconclusive = small, poorly fitted or top-dose-only effect, or another doubt; inactive = no such curve, though single readings can be large or run the other way; also: potency is read from the fitted curve at half-maximal effect; % is scaled to controls: 0 for no effect and ±100 for the full control effect
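Seed cells (1,000/well) for 4 h; treat with compound and infect with HCVcc-Cre, moi about 0.5. Incubate 44 h, then detect luciferase activity.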
SARS PLpro yeast: blocks SARS-CoV papain-like protease in a yeast assay. S. cerevisiae expressing SARS-CoV PLpro, growth rescue. Potency, µM (highest dose often 32.9 µM), without a hit: at the top dose activity, positive = growth rescue, usual class: activators. 330,000 tested, 0.19% active; calls by dose curve; also: potency is read from the fitted curve at half-maximal effect; 0% is about no effect; nearly all actives have a fitted effect of over 55% in size
* marks the source's active call; other numbers are inactive results; [ ] = remark or other dose. The list is not random: actives were taken first. Their share in the collection is about 8%.

What do the screens show for `CC(=O)c1ccccc1-c1ccc2c(c1)CC(CNC(=O)C[C@@H]1C[C@@H](C)NC(=S)N1)O2` (stereo partly specified)?
FMDV inh: -9.3%

Results for CCCCCCCCCCCCCCCC(=O)NC[C@@H](COP(=O)([O-])OCC[N+](C)(C)C)OCC ?
Marburg entry inh: 6.51µM*

Results for Cc1ccc(Cl)cc1NC(=O)c1cc(NC(=O)C2CCCCC2C(=O)O)ccc1N1CCOCC1 (stereo unspecified) ?
HCMV inh: -4.8; Marburg entry inh: 17.7%[46.1 µM]; FMDV inh: 3.2%; LASV entry inh: 10µM*; HCV inhibitor: 2.0%; SARS PLpro yeast: inconclusive

Results for CC(=O)Nc1ccc(NC(=O)c2c(C)nn(-c3ccccc3)c2Cl)cc1C ?
HCMV inh: -2.8; Marburg entry inh: 0.3%[46.1 µM]; FMDV inh: -6.6%; LASV entry inh: 1.5%[46.1 µM]; HCV inhibitor: -11.0%; SARS PLpro yeast: 0.8%

Results for CCOC(=O)C(O)(c1ccc(N(CC)C(=O)OC)cc1)C(F)(F)F (stereo unspecified) ?
HCMV inh: 14.7; Marburg entry inh: -7.8%; FMDV inh: -3.7%; LASV entry inh: inconclusive; HCV inhibitor: -8.8%; SARS PLpro yeast: -0.1%

How did S=C(N/N=C/c1cccs1)NC1CC2CCC1C2 (stereo unspecified) do in these assays?
HCMV inh: 30.7; Marburg entry inh: inconclusive; FMDV inh: 21.8%; LASV entry inh: -10.2%; HCV inhibitor: -20.4%; SARS PLpro yeast: -4.2%

How did COc1cccc(OCc2cc(C(=O)N3CCN(c4ccccc4OC)CC3)no2)c1 do in these assays?
HCMV inh: 65.7; FMDV inh: 33.4%; HCV inhibitor: inconclusive; SARS PLpro yeast: -13.3%

What do the screens show for `CCn1nc(C)c(CN2CCCCC2C(=O)Nc2ccc(Oc3cccnc3)cc2)c1C` (stereo unspecified)?
Marburg entry inh: -28.5%; FMDV inh: inconclusive; LASV entry inh: 4.3%; HCV inhibitor: 11.2µM*; SARS PLpro yeast: -5.8%

How did COc1ccccc1NC(=O)Nc1nc(CC(=O)Nc2ccc(OC)c(OC)c2)cs1 do in these assays?
HCMV inh: -21.8; Marburg entry inh: 20.9%; FMDV inh: -8.3%; LASV entry inh: 10.8%; HCV inhibitor: inconclusive; SARS PLpro yeast: 2.2%

What do the screens show for `Cc1nc2cc(NC(=O)c3ccc([N+](=O)[O-])s3)ccc2s1`?
HCMV inh: -93.8*; Marburg entry inh: inconclusive; FMDV inh: 10.6%; LASV entry inh: inconclusive; HCV inhibitor: inconclusive; SARS PLpro yeast: 2.2%

What do the screens show for `Cc1cccc(NC(=O)c2cccc(OC(=S)N3CCOCC3)c2)c1`?
HCMV inh: -29.4; Marburg entry inh: -7.5%[46.1 µM]; FMDV inh: 0.5%; LASV entry inh: inconclusive; HCV inhibitor: inconclusive; SARS PLpro yeast: -0.8%

Results for COc1cc(OC)cc(C(=O)N[C@H](C(=O)OCc2cc(=O)oc3cc(C)ccc23)C(C)C)c1 ?
HCMV inh: 0.6; Marburg entry inh: inconclusive; FMDV inh: 32.5%; LASV entry inh: -1.4%; HCV inhibitor: inconclusive; SARS PLpro yeast: 9.0%

Results for O=C1[C@@H]2[C@@H]3C[C@@H]([C@H]4ON=C(c5ccc(Cl)cc5)[C@@H]34)[C@@H]2C(=O)N1c1ccc2c(c1)OCO2 ?
HCMV inh: -10.9; Marburg entry inh: inconclusive; FMDV inh: 0.0%; LASV entry inh: -13.3%; HCV inhibitor: 6.1%; SARS PLpro yeast: -27.0%

Results for N=c1sccn1CC(=O)Nc1ccc(SC(F)F)cc1 ?
HCMV inh: 15.9; Marburg entry inh: -21.3%[46.1 µM]; FMDV inh: -13.1%; LASV entry inh: inconclusive; HCV inhibitor: inconclusive; SARS PLpro yeast: 1.8%

What do the screens show for `COc1ccc(CCC(=O)NC(C)C)cc1`?
HCMV inh: -85.5*; Marburg entry inh: inconclusive; FMDV inh: -3.2%; LASV entry inh: 6.7%; HCV inhibitor: -1.2%; SARS PLpro yeast: 7.0%

What do the screens show for `COc1ccc2cc3cc(C(=O)NCCN4CCN(c5ccccc5F)CC4)oc3nc2c1`?
HCMV inh: -29.7; Marburg entry inh: 12.6µM*; FMDV inh: 17.8µM*; LASV entry inh: inconclusive; HCV inhibitor: inconclusive; SARS PLpro yeast: 3.8%

Results for CC(=O)N(CCC(Cc1ccccc1)c1ccc2c(c1)OCO2)Cc1ccc(Cl)cc1 (stereo unspecified) ?
HCMV inh: -32.6; Marburg entry inh: inconclusive; FMDV inh: inconclusive; LASV entry inh: inconclusive; HCV inhibitor: 11.2µM*; SARS PLpro yeast: -5.9%

What do the screens show for `Cc1ccc(NC(=O)c2cc(N3C(=O)C=CC3=O)ccc2N2CCOCC2)cc1`?
HCMV inh: inconclusive; Marburg entry inh: -3.4%[46.1 µM]; FMDV inh: inconclusive; HCV inhibitor: 10µM*; SARS PLpro yeast: -6.0%

How did COc1ncnc2c1ncn2CCCN1CCN(C(=O)C2CC2)CC1 do in these assays?
HCMV inh: 5.9; FMDV inh: 0.0%

Results for Cc1sc2ncnc(N/N=C/c3ccc(O)cc3)c2c1C ?
HCMV inh: -26.1; Marburg entry inh: inconclusive; FMDV inh: 5.2%; LASV entry inh: inconclusive; HCV inhibitor: 11.2µM*; SARS PLpro yeast: -26.7%

How did CC(=O)c1ccc(N2C(=O)C3C(C2=O)C(C(=O)c2ccc(Cl)cc2)N2CCCC32)cc1 (stereo unspecified) do in these assays?
HCMV inh: 26.6; Marburg entry inh: inconclusive; FMDV inh: inconclusive; LASV entry inh: -1.3%; HCV inhibitor: -16.6%; SARS PLpro yeast: -5.9%

How did N#C/C(=C/c1cn(-c2ccccc2)nc1-c1cccc(OCc2ccc(F)cc2)c1)C(=O)NCCCn1ccnc1 do in these assays?
HCMV inh: 13.0; Marburg entry inh: inconclusive; FMDV inh: -7.1%; LASV entry inh: inconclusive; HCV inhibitor: 5.62µM*; SARS PLpro yeast: -38.1%

What do the screens show for `CCCc1cc(=O)oc2cc(OCC(=O)NCCN3CCOCC3)c(Cl)cc12`?
HCMV inh: -79.1*; FMDV inh: -18.8%

What do the screens show for `Cn1c(=O)c2c(nc(N3CCCCC3)n2CCSc2nc3ccccc3s2)n(C)c1=O`?
HCMV inh: -31.6; Marburg entry inh: -1.4%; FMDV inh: -23.0%; LASV entry inh: inconclusive; HCV inhibitor: inconclusive; SARS PLpro yeast: -13.2%

Results for Cc1cc(C)c2nc(SCC#N)cc(C)c2c1 ?
HCMV inh: -16.3; Marburg entry inh: -12.6%; LASV entry inh: -10.7%; HCV inhibitor: inconclusive; SARS PLpro yeast: 5.6%

What do the screens show for `CCC(=O)NC(c1cc(Cl)c2cccnc2c1O)C1CC1` (stereo unspecified)?
HCMV inh: -95.3*; FMDV inh: inconclusive; SARS PLpro yeast: 6.4%

How did COc1ccc(C=C(c2nc3ccccc3s2)c2nc3ccccc3s2)cc1O do in these assays?
HCMV inh: -83.5*; Marburg entry inh: inconclusive; FMDV inh: -7.4%; LASV entry inh: inconclusive; HCV inhibitor: inconclusive; SARS PLpro yeast: 5.6%

Results for CC(CC1=C2C=CC=CC2N=C1)NC(N)=O (stereo unspecified) ?
Marburg entry inh: 5.1%[46.1 µM]

How did CCOc1ccccc1NC(=O)c1cc(SC)ccc1Cl do in these assays?
HCMV inh: -27.4; Marburg entry inh: inconclusive; FMDV inh: -4.9%; LASV entry inh: -24.5%; HCV inhibitor: 22.4µM*; SARS PLpro yeast: -5.6%

Results for CCN1CCN(c2cc(C)c3cc(NC(=O)/C=C/c4ccc(C)cc4)ccc3n2)CC1 ?
HCMV inh: -20.9; Marburg entry inh: inconclusive; FMDV inh: -6.7%; LASV entry inh: 21.6%[46.1 µM]

What do the screens show for `C#CCN(Cc1ccc(OCCC)cc1)S(=O)(=O)c1ccc(Br)cc1F`?
LASV entry inh: -25.2%[46.1 µM]
